The source of these data is PubChem BioAssay (NCI).

The panel holds about 83,000 compounds, 20% with a hit somewhere; the sample as a whole holds those more often.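 Negative percent growth values reflect cell death: -40 means 40% of the cells present at the start died, and -100 means all died.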 Values without a mark were called inactive. Active and inactive are the calls of the source. How the source made its calls: active means growth percent below 10; inactive means the rest.

Test systems include SR leukemia; RPMI-8226 leukemia; OVCAR-8 ovarian; OVCAR-5 ovarian; OVCAR-4 ovarian; SK-OV-3 ovarian; IGROV1 ovarian; OVCAR-3 ovarian; HS 578T breast; NCI/ADR-RES ovarian; T-47D breast; BT-549 breast; MDA-MB-435 melanoma; SW-620 colon; MCF7 breast; HCT-116 colon; HCC-2998 colon; KM12 colon.
Common to all, as to test: NCI-60 one-dose screen, 48 h (100 = growth as untreated, 0 = no growth, -100 = all killed)
Holding throughout (details): 10 µM unless noted

Regarding `CC/C(=C(/c1ccc(Cl)cc1)c1ccc(OCCN2CCOCC2)cc1)c1ccccc1`, the growth with SR leukemia was 85.1%; with RPMI-8226 leukemia it was 80.3%; in the assay on OVCAR-8 ovarian it was 91.6%; with OVCAR-5 ovarian, 100%; in the assay with OVCAR-4 ovarian, 100%; in the assay on SK-OV-3 ovarian, 116%. The growth with IGROV1 ovarian was 108%; with OVCAR-3 ovarian, 96%; in the assay with HS 578T breast, 99.2%; in the assay with NCI/ADR-RES ovarian it was 103%; in the assay on T-47D breast, 71.7%; in the assay with BT-549 breast, 117%. Also, the growth is 94.8% in the assay on MDA-MB-435 melanoma; 83.7% in the assay on SW-620 colon; 86.2% in the assay on MCF7 breast; 77.6% with HCT-116 colon; 99.8% with HCC-2998 colon; 96.6% with KM12 colon.
For `O=C1Nc2ccccc2/C1=C/c1cccn1CCCCCn1c2ccccc2c(=O)c2ccccc21`, the growth with SR leukemia is 76.1%; with RPMI-8226 leukemia it was 22.1%; with OVCAR-8 ovarian, 45.6%; in the assay with OVCAR-5 ovarian it was 82.6%; in the assay with OVCAR-4 ovarian, 57.1%; in the assay on SK-OV-3 ovarian, 90.4%. In addition, the growth with IGROV1 ovarian was 73%; with OVCAR-3 ovarian it was 70.9%; in the assay on HS 578T breast it was 90.5%; in the assay on NCI/ADR-RES ovarian, 60.9%; in the assay on T-47D breast, 1.55% (active); in the assay with BT-549 breast it was 65.5%. The growth in the assay with MDA-MB-435 melanoma is 93.6%; in the assay with SW-620 colon it was 100%; in the assay with MCF7 breast it was 1.17% (active); in the assay with HCT-116 colon, 69.8%; in the assay on HCC-2998 colon, 42.5%; in the assay with KM12 colon it was 12.1%.
For `CN1CCN(CCNC(=O)c2cccc(CN3c4cccc5c4C(=Cc4cccnc43)N(C)C5=O)c2)CC1`, the growth in the assay with SR leukemia is 33.5%; in the assay on RPMI-8226 leukemia, 2.26% (active); with OVCAR-8 ovarian, 40.8%; in the assay with OVCAR-5 ovarian, 42%; with OVCAR-4 ovarian, 37.4%; with SK-OV-3 ovarian, 18.2%. Besides, the growth with IGROV1 ovarian was 18.6%; in the assay on OVCAR-3 ovarian, 34.3%; in the assay with HS 578T breast it was -6.06% (active); in the assay on NCI/ADR-RES ovarian, 80.9%; with T-47D breast, 34.8%; in the assay on BT-549 breast it was 57.5%. For the same molecule, the growth in the assay with MDA-MB-435 melanoma was 39.8%; in the assay with SW-620 colon it was 52.7%; with MCF7 breast, 16.6%; in the assay on HCT-116 colon it was 25.8%; with HCC-2998 colon, 39.8%; in the assay with KM12 colon, 44.6%.
As to `COc1cc(-c2nc(SCCC(C)C)nc(Nc3ccc(F)cc3)c2C#N)cc(OC)c1OC`, the growth was 73.1% in the assay on SR leukemia; 91.2% in the assay with RPMI-8226 leukemia; 40.7% with OVCAR-8 ovarian; 95% in the assay with OVCAR-5 ovarian; 2.39% (active) in the assay with OVCAR-4 ovarian; 47.3% with SK-OV-3 ovarian. For the same molecule, the growth was 69.6% in the assay on IGROV1 ovarian; 19.8% in the assay on OVCAR-3 ovarian; 50.1% with HS 578T breast; 77.7% in the assay with NCI/ADR-RES ovarian; 65.7% with T-47D breast; 74.9% in the assay on BT-549 breast. Further, the growth was 79.4% in the assay with MDA-MB-435 melanoma; 80.1% in the assay on SW-620 colon; 87% in the assay with MCF7 breast; 22% in the assay on HCT-116 colon; 102% in the assay on HCC-2998 colon; 78.6% with KM12 colon.
As for `C=C1C(=O)O[C@H]2[C@H]1CC/C(COC(=O)NCCCCNC(=O)OC/C1=C/CC[C@@]3(C)O[C@H]3[C@H]3OC(=O)C(=C)[C@@H]3CC1)=C\CC[C@@]1(C)O[C@@H]21`, the growth is -1.79% (active) in the assay with SR leukemia; -28.3% (active) in the assay with RPMI-8226 leukemia; 12.5% in the assay with OVCAR-8 ovarian; 4.4% (active) in the assay with OVCAR-5 ovarian; 31.1% with OVCAR-4 ovarian; 94.2% with SK-OV-3 ovarian. Further, the growth is 48.9% with IGROV1 ovarian; -8.75% (active) in the assay with OVCAR-3 ovarian; 70.5% with HS 578T breast; 99.5% in the assay with NCI/ADR-RES ovarian; 9.48% (active) with T-47D breast; -40% (active) in the assay on BT-549 breast. Besides, the growth with MDA-MB-435 melanoma is -25.6% (active); with SW-620 colon, -27.8% (active); with MCF7 breast, 9.53% (active); in the assay on HCT-116 colon, -65.2% (active); in the assay on HCC-2998 colon it was 89.5%; in the assay with KM12 colon it was 88.2%.
In the case of `Cn1cc(C2=C(c3cccc4ccccc34)C(=O)NC2=O)c2cc(Br)ccc21`, the growth is 60.8% in the assay on SR leukemia; 121% with RPMI-8226 leukemia; 95.9% with OVCAR-8 ovarian; 126% with OVCAR-5 ovarian; 124% in the assay with OVCAR-4 ovarian; 90.3% in the assay on SK-OV-3 ovarian. Besides, the growth is 94.9% in the assay on IGROV1 ovarian; 104% in the assay with OVCAR-3 ovarian; 82% with HS 578T breast; 92.2% in the assay on NCI/ADR-RES ovarian; 81.3% in the assay with T-47D breast; 109% with BT-549 breast. Moreover, the growth was 95.7% in the assay on MDA-MB-435 melanoma; 96.1% in the assay with SW-620 colon; 84.3% in the assay with MCF7 breast; 71.3% with HCT-116 colon; 126% in the assay on HCC-2998 colon; 89.7% in the assay with KM12 colon.
On to `COc1ccc(C(=O)N/N=C/c2ccc(O)cc2O)cc1Nc1ccnc(C(F)(F)F)c1`, for which the growth was 35.3% in the assay on SR leukemia; 41.7% in the assay with RPMI-8226 leukemia; 23.1% with OVCAR-8 ovarian; 46.3% in the assay with OVCAR-5 ovarian; 31.7% with OVCAR-4 ovarian; 19.7% in the assay on SK-OV-3 ovarian. For the same molecule, the growth in the assay with IGROV1 ovarian is 26.8%; with OVCAR-3 ovarian, 78.5%; in the assay on HS 578T breast, 55.4%; in the assay on NCI/ADR-RES ovarian, 64%; with T-47D breast, 21.6%; in the assay on BT-549 breast, 55.6%. In addition, the growth was 32.7% with MDA-MB-435 melanoma; 35.8% in the assay with SW-620 colon; 21.9% with MCF7 breast; 15.6% in the assay with HCT-116 colon; 40.9% in the assay on HCC-2998 colon; 69.4% with KM12 colon.
